Compound activity (PubChem)
Only some compounds are listed: those with a hit (about 3.5% of all), similar ones and a draw of the others.
TEAD-YAP inh = TEAD-YAP interaction inhibition, primary screen, TEAD-YAP interaction inhibitor project, luminescence, HEK-TIYL cells; TEAD-Gal4/YAP UAS-luciferase luminescence; inhibition, % at 9.12 µM; 640,000 tested, 1.4% active; AID 1259422, 2018; in the data active means inhibition above about 32%;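 further: 0% = median of test compound wells and 100% = reference inhibitor wells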
GPR151 ag = activators of human GPR151, primary screen, cell-based, PathHunter beta-arrestin, luminescence. G-protein coupled receptor 151 (Homo sapiens), Q8TDV0. 650,000 tested, 1% active. PathHunter beta-arrestin GPR151 cells. AID 1508602, 2020. activation, % at 11.2 µM; in the data active means activation above about 4.9%;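 further: 0% = median of compound wells and 100% = cells with positive control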
Target sequence (Q8TDV0 whole entry, looked up): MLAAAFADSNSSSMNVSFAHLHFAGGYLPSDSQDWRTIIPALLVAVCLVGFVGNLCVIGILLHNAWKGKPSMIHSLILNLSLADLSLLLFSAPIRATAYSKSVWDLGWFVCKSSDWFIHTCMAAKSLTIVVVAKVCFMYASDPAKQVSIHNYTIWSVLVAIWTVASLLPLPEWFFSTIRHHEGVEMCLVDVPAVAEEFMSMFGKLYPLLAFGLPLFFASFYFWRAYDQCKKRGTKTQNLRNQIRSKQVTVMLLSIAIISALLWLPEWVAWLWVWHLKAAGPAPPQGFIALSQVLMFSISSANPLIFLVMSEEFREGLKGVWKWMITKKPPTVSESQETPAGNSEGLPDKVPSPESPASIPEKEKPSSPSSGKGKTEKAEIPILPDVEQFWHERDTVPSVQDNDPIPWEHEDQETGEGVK
MITF inh = MITF inhibitors, primary screen, biochemical, AlphaScreen, human; Microphthalmia-associated transcription factor (Homo sapiens), O75030; 650,000 tested, 0.91% active; AID 1259374, 2018; AlphaScreen MITF homodimerization, bead proximity signal; inhibition, % at 2.6 µM; in the data active means inhibition above about 50%;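 further: 0% = vehicle wells with protein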
FBW7 activator = FBW7 E3 ligase activators, primary screen, biochemical, AlphaScreen, human; normalized activity (activation), % at 26.1 µM; AID 1259310, 2017; F-box/WD repeat-containing protein 7 (Homo sapiens), Q969H0; 650,000 tested, 0.13% active; AlphaScreen FBW7–phospho-cyclin E peptide binding, activator screen; in the data active means normalized activity above about 1.9%;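 further: purified mutant Fbw7 with reduced substrate affinity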
GPR151 conf act = GPR151 activators, triplicate retest, confirmation, cell-based, PathHunter beta-arrestin, luminescence; GPR151 PathHunter beta-arrestin cells, 90 min; % of EA-reagent control over plate median; AID 1508609, 2020; 6,700 tested, under 10 active; activation, % at 11.2 µM; shares compounds with GPR151 ag;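 active means mean percent activation across replicates above the confirmation screen cutoff of 4.91%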
GPR119 counter = GPR119 activators in beta-arrestin cells, counter-screen for GPR151 activator project, cell-based, PathHunter beta-arrestin, luminescence, triplicate; shares compounds with GPR151 ag; 90 min; 0 = compound-well median, 100 = enzyme-acceptor control; activation, % at 11.2 µM; 6,700 tested, 0.3% active; AID 1508611, 2020;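 active means mean percent activation in the counterscreen above 29.09%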;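 further: counterscreen on off-target GPR119 to flag nonselective hits from the GPR151 activator screen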
* = called active by the depositor; nt = no result given; ! = not confirmed by another sample.

SMILES	TEAD-YAP inh	GPR151 ag	MITF inh	FBW7 activator	GPR151 conf act	GPR119 counter
Cc1cc(N2CCC(C)CC2)nc2ccc(N)cc12	-35	7.4*	1	0	-1	-2
CN1C(=O)/C(=C2\SC(=S)N(c3ccc(CC(=O)O)cc3)C2=O)c2ccccc21	3	6.9*	11	0	0	0
O=C(NCCCNc1ccc([N+](=O)[O-])cc1)c1ccc(F)cc1	8	5.7*	-16	0	-1	-5
CS(=O)(=O)Nc1nc(CC(=O)O)cs1	3	5.2*	-5	0	0	6
O=C(c1ccccc1Cl)N1N=C(c2cccnc2)CC1c1ccccc1O (centres undefined)	15	6.7*	9	0	-1	6
COc1ccc(CCNc2ccnc(Nc3ccc(-n4ccnc4)cc3)n2)cc1	82*	6.5*	0	0	2	38*
CC(C)C(C(=O)OCC(=O)c1ccccc1)N1C(=O)c2cccc([N+](=O)[O-])c2C1=O (centres undefined)	12	0	11	0	nt	nt
Cn1c(CCNC(=O)c2ccco2)nc2cc(NC(=O)Nc3ccccc3)ccc21	5	-5	-4	0	nt	nt
CC(=O)Oc1cccc(C(=O)Nc2nc(C(C)(C)C)cs2)c1	-9	7.3*	21	0	0	-5
CC(NC(=O)c1cnccn1)c1nc(-c2ccc(Cl)cc2)n[nH]1 (centres undefined)	2	8.1*	-1	0	1	12
CCOc1ccc(C(=O)N2CCCC2C(=O)O)cc1 (centres undefined)	1	0	0	0	nt	nt
COc1ccc2c(c1)[C@@H]1C=CC[C@@H]1[C@H](c1ccc(C(=O)O)cc1)N2	-6	-1	24	0	nt	nt
CCOC(=O)CC(NC(=O)c1ccco1)c1ccc(OCC)cc1 (centres undefined)	-7	0	-5	0	nt	nt
COC(=O)C1=C(C)NC(C)=C(C(=O)OC)C1c1ccc(C(C)(C)C)cc1	-23	-1	18	1	nt	nt
Cn1c(N)c(S(=O)(=O)Nc2cccc(Cl)c2)c(=O)n(C)c1=O	-2	7.7*	3	0	0	0
O=C1c2cccc3cccc(c23)C(=O)N1Cc1ccco1	-4	-2	16	0	nt	nt
COc1ccc(S(=O)(=O)CCC(=O)Nc2ccccc2Br)cc1	-9	9.4*	3	0	0	-4
O=C(O)CCn1c(SCc2cc(=O)n3cc(Br)ccc3n2)nc2ccsc2c1=O	2	1	1	0	nt	nt
COc1ccc(/C=C2/SC(N)=NC2=O)c(OC)c1	5	-1	10	0	nt	nt
CC(C)c1c(C(=O)Nc2ccccc2)c(-c2ccccc2)c(-c2ccc(F)cc2)n1CC[C@@H](O)C[C@@H](O)CC(=O)O	nt	5.2*	-4	0	0	-15
O=C(Nc1cc(Cl)ccc1O)C1CC(c2ccccc2O)=NO1 (centres undefined)	2	0	-4	0	nt	nt
COc1cc(NC(=O)C(C)Oc2ccc(Br)cc2)cc(OC)c1 (centres undefined)	7	0	-1	0	nt	nt
COc1ccccc1CNC(=O)c1c[nH]c2ccc(S(=O)(=O)N3CCC4(CC3)OCCO4)cc2c1=O	14	0	6	0	nt	nt
COc1ccc(Cn2ccn(Cc3ccc(F)cc3)c(=O)c2=O)cc1	4	13*	9	1	1	2
O=C(CCC1CCCCC1)Nc1nn[nH]n1	1	7.7*	1	0	1	4
SMILES	TEAD-YAP inh	GPR151 ag	MITF inh	FBW7 activator	GPR151 conf act	GPR119 counter
COc1ccc(/C(=N/O)C(C)(C)NO)cc1	7	5.1*	-2	0	-1	-2
O=C1C(=O)N(CCCn2ccnc2)C(c2ccccc2)/C1=C(/O)c1ccc(F)cc1 (centres undefined)	1	0	2	0	nt	nt
CCCCc1ccc(NC(=S)NN2CCOCC2)cc1	-22	4	-3	0	nt	nt
CCOc1ccccc1C(=O)Nc1ccc2c(c1)N(CCOC)CCC2	7	9.4*	5	0	1	-2
CN1CC(=O)N2CCN(C(=O)c3cccc4ccccc34)C[C@@H]2C1=O	-4	0	12	0	nt	nt
CCN(CC)c1ccc(NC(=O)C(CC(C)C)N2C(=O)c3ccccc3C2=O)cc1 (centres undefined)	0	0	7	0	nt	nt
CCOc1ccc(C(=O)/C=C\Nc2ccccn2)cc1	-12	-3	-3	0	nt	nt
O=C(N/N=C/c1ccc(F)cc1)C(=O)Nc1cccc(Br)c1	-6	0	-1	0	nt	nt
COC(=O)CN1C(=O)S/C(=C/C=C/c2ccccc2[N+](=O)[O-])C1=O	4	-1	17	0	nt	nt
O=C(O)CC1c2ccccc2CCN1S(=O)(=O)c1ccc(Cl)cc1 (centres undefined)	-1	6.0*	9	0	2	12
COC(=O)c1ccc(Cl)cc1NC(=O)N(C(C)C)C1CCN(C(C)=O)CC1	-9	7.0*	1	0	2	-1
c1ccc(CNc2nc(Nc3cnccn3)nc3c2ncn3-c2ccsc2)cc1	14	-1	-4	0	nt	nt
CC[C@@H](C(=O)[C@@H](C)[C@@H](O)[C@H](C)[C@@H]1O[C@@H]([C@@H](CC)C(=O)O)CC[C@@H]1C)[C@H]1O[C@]2(C=C[C@@H](O)[C@]3(CC[C@@](C)([C@H]4CC[C@](O)(CC)[C@H](C)O4)O3)O2)[C@H](C)C[C@@H]1C	78*!	11*!	-4	0	0	6
CC(C(=O)c1ccc(Cl)cc1Cl)n1c[n+](N)cn1 (centres undefined)	11	5.2*	-6	0	1	5
CSc1ccc(-c2cn3c(NC(=O)CC(C)C)c(C)nc3cn2)cc1	-11	1	10	0	nt	nt
Oc1ccccc1CN1CCc2nnc(CCc3ccccc3)n2CC1	3	1	4	0	nt	nt
Cc1cc(C)c2c3c(sc2n1)C(=O)N(c1ccc(F)cc1)CC(=O)N3	2	5.6*	4	0	0	-1
CC(Oc1cccc(Cl)c1)C(=O)N/N=C/c1ccccc1O (centres undefined)	8	6.6*	5	0	0	2
O=C(Nc1ccc(S(=O)(=O)N2CCCCCC2)cc1)C(Cl)(Cl)Cl	0	6.7*	6	0	0	-7
CC(NC(=O)CSc1nc2ccc(N)cc2s1)c1ccccc1 (centres undefined)	3	6.3*	-4	0	0	-2
COc1ccc(CCN2CCC(NCC3CC3)CC2)cc1	8	0	-5	0	nt	nt
Cc1ccc(S(=O)(=O)N2CCN(C3CCCCC3)CC2)cc1	-7	1	30	0	nt	nt
c1ccc(Oc2ccccc2-c2ccnc(Nc3ccc(-n4cncn4)cc3)n2)cc1	-8	0	15	0	nt	nt
